# Measured values published in PubChem BioAssay AID720690 (Broad Institute, 2013).
# Results with a measured potency or affinity are listed apart. Active and inactive are the calls of the source.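 How the source made its calls: active means every repeat run showing a signal drop whose fitted half-maximal concentration is at most twice the top tested concentration; inconclusive means repeat runs disagree, or flat partial drop, or poor fit; inactive means the rest.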
# Assay: HEK293T cytotoxicity, dose response, cytotoxicity control for miR-122 modulator project, cell-based, activator set, cherry-pick (AID 720690)
# Details: HEK293T viability, CellTiter-Glo luminescence, 48 h; series mostly up to 26 µM
row,Compound,outcome
1,CC(=O)N1[C@H](CN(C(=O)c2ccc(F)cc2)C(C)C)[C@H](c2ccccc2)[C@@H]1CO,inactive
2,CC(C)NC(=O)N(C)C[C@H]1Oc2cc(C#C[C@H](C)O)ccc2S(=O)(=O)N([C@@H](C)CO)C[C@H]1C,inactive
3,COCC(=O)N(C[C@H]1[C@H](c2ccccc2)[C@@H](CO)N1C(=O)NC(C)C)C(C)C,inactive
4,CN(C)CCCNC(=O)C[C@@H]1CC[C@H]2[C@@H](COc3ccc(NC(=O)c4cccc(F)c4)cc3C(=O)N2C)O1,inactive
5,C[C@@H]1CN([C@@H](C)CO)C(=O)c2cc(NC(=O)NC3CCCCC3)ccc2O[C@@H]1CN(C)C(=O)Nc1ccc2c(c1)OCO2,inactive
6,CCOc1ccc2nc(NS(=O)(=O)c3cccs3)sc2c1,inactive
7,CCS(=O)(=O)Nc1ccc2c(c1)C(=O)N(C)[C@@H]1CC[C@@H](CC(=O)NCCCN3CCOCC3)O[C@H]1CO2,inactive
8,COCC(=O)Nc1ccc2c(c1)C(=O)N(C)[C@@H]1CC[C@@H](CC(=O)NC3Cc4ccccc4C3)O[C@@H]1CO2,inactive
9,CCCNC(=O)Nc1ccc2c(c1)C(=O)N(C)[C@@H]1CC[C@H](CC(=O)O)O[C@H]1CO2,inactive
10,COCC(=O)N(C[C@@H]1N[C@H](CO)[C@H]1c1ccc(-c2cccnc2)cc1)C(C)C,inactive
11,CCC(=O)N(C)C[C@@H]1[C@@H](c2ccccc2)[C@H](CO)N1Cc1cccnc1,inactive
12,COc1cccc(OCc2cc(/C=N/Nc3ccc(C(=O)O)cc3)ccc2OC)c1,inactive
13,COc1cc(N)c(Cl)cc1NC(=O)c1ccccc1,inactive
14,CC(C)CC#Cc1ccc2c(c1)O[C@H](CN(C)C(=O)c1cnccn1)[C@H](C)CN([C@H](C)CO)S2(=O)=O,inactive
15,Cc1cnc(NC(=O)c2cc3c(C)nn(-c4ccccc4)c3s2)s1,inactive
16,CN(C)CCCNC(=O)C[C@H]1CC[C@H]2[C@H](COc3ccc(NC(=O)c4cccc(F)c4)cc3C(=O)N2C)O1,inactive
17,CN1C(=O)c2cc(NC(=O)c3cccc(F)c3)ccc2OC[C@@H]2O[C@H](CC(=O)NC3CCC3)CC[C@@H]21,inactive
18,CCCNC(=O)C[C@H]1CC[C@@H]2[C@H](COc3ccc(NC(=O)c4cc(F)cc(F)c4)cc3C(=O)N2C)O1,inactive
19,CCCNC(=O)C[C@@H]1CC[C@@H]2[C@@H](COc3ccc(NC(=O)Nc4ccccc4F)cc3C(=O)N2C)O1,inactive
20,CCC(=O)N1[C@H](CO)[C@@H](c2ccccc2)[C@@H]1CN(CC)C(=O)c1cccc(F)c1,inactive

row,Compound,outcome
1,CCCNC(=O)C[C@@H]1CC[C@@H]2[C@H](COc3ccc(NC(=O)Nc4ccccc4F)cc3C(=O)N2C)O1,inactive
2,CC(C)C(=O)Nc1ccc2c(c1)C(=O)N(C)[C@@H]1CC[C@@H](CC(=O)NCCc3ccccc3)O[C@H]1CO2,inactive
3,C/C=C/c1ccc2c(c1)O[C@H](CN(C)C(=O)c1cnccn1)[C@H](C)CN([C@@H](C)CO)S2(=O)=O,inactive
4,CCCNC(=O)Nc1ccc2c(c1)C(=O)N(C)[C@H]1CC[C@H](CC(=O)NC3CCC3)O[C@H]1CO2,inactive
5,CC(C)C#Cc1ccc2c(c1)O[C@H](CN(C)C(=O)Nc1ccccc1)[C@H](C)CN([C@@H](C)CO)S2(=O)=O,inactive
6,CN1CCN(c2ccc(Cl)cc2NC(=O)c2ccc(S(=O)(=O)N3CCCCCC3)cc2)CC1,inactive
7,C/C=C/c1ccc([C@H]2[C@H](CO)N(C(C)=O)[C@H]2CN(C)C(=O)c2ccccn2)cc1,inactive
8,O=C(NC[C@@H]1[C@@H](c2ccccc2)[C@H](CO)N1C(=O)C1CCC1)NC1CCCC1,inactive
9,C[C@@H]1CN([C@H](C)CO)S(=O)(=O)c2ccc(/C=C/c3ccccc3)cc2O[C@@H]1CN(C)C(=O)c1cccnc1,inactive
10,Cc1cc(C(=O)Nc2ccc3c(c2)C(=O)N(C)[C@H]2CC[C@H](CC(=O)N[C@@H](C)c4ccccc4)O[C@H]2CO3)no1,inactive
11,O=C(Nc1ccc(F)cc1)N1C[C@H]2[C@@H](c3ccccc31)[C@H](CO)N2C(=O)c1ccncc1,inactive
12,C[C@@H]1CN([C@@H](C)CO)S(=O)(=O)c2ccc(C#Cc3ccncc3)cc2O[C@@H]1CN(C)C(=O)C1CCOCC1,inactive
13,C=CCNC(=S)NNC(=O)c1cccn(Cc2ccc(Cl)c(Cl)c2)c1=O,inactive
14,Cc1c(CC(=O)NCCCC(=O)O)c(=O)oc2cc3occ(-c4ccccc4)c3cc12,inactive
15,CNC(=O)C[C@@H]1CC[C@H]2[C@@H](COc3ccc(NC(=O)c4cccc(OC)c4)cc3C(=O)N2C)O1,inactive
16,O=C(Nc1ccc(Cl)c(C(F)(F)F)c1)c1ccco1,inactive
17,COCCN(C[C@H]1[C@H](c2ccccc2)[C@@H](CO)N1C(=O)C1CCC1)C(C)=O,inactive
18,COCCNC(=O)C[C@H]1CC[C@@H]2[C@H](COc3ccc(NC(=O)c4cnccn4)cc3C(=O)N2C)O1,inactive
19,CCN(C[C@@H]1[C@@H](c2ccccc2)[C@H](CO)N1C(C)=O)C(=O)NC(C)C,inactive
